The values below come from PubChem BioAssay (NCI).

About 83,000 compounds went through this panel and 20% of them were active in at least one assay; those are over-represented in the sample as a whole.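 Results are percent growth after 48 hours of single-concentration exposure. 100 means growth as in untreated cells, lower positive values show inhibition; negative values down to -100 show cell death.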 A number with no mark means an inactive call. The source made the active and inactive calls. How the source made its calls: active means growth percent below 10; inactive means the rest.

Common to all, as to assay: NCI-60 one-dose screen, 48 h (100 = growth as untreated, 0 = no growth, -100 = all killed)
Experiment [1] deals with HT29 colon. To be noted: 10 µM unless noted.
The test system of experiment [2] is SNB-75 CNS. To be noted: 10 µM unless noted.
Experiment [3] has as its system SNB-19 CNS. The note with it: 10 µM unless noted.
The subject of experiment [4] is U251 CNS. To be noted: 10 µM unless noted.
Experiment [5] has as its system PC-3 prostate. The note with it: 10 µM unless noted.
Experiment [6] concerns SK-MEL-5 melanoma. The note with it: 10 µM unless noted.
In experiment [7] the test system is UACC-62 melanoma. To be noted: 10 µM unless noted.
The subject of experiment [8] is LOX IMVI melanoma. To be noted: 10 µM unless noted.
The subject of experiment [9] is SK-MEL-28 melanoma. To be noted: 10 µM.
In experiment [10] the test system is SK-MEL-2 melanoma. The note with it: 10 µM unless noted.
Experiment [11] has as its system EKVX NSCLC. The note with it: 10 µM unless noted.
The test system of experiment [12] is SN12C renal. The note with it: 10 µM unless noted.
The subject of experiment [13] is UO-31 renal. To be noted: 10 µM unless noted.
The subject of experiment [14] is TK-10 renal. To be noted: 10 µM unless noted.
The test system of experiment [15] is ACHN renal. The note with it: 10 µM unless noted.
The subject of experiment [16] is CAKI-1 renal. The note with it: 10 µM unless noted.
The test system of experiment [17] is A498 renal. To be noted: 10 µM unless noted.
Experiment [18] relates to CCRF-CEM leukemia. To be noted: 10 µM unless noted.
Experiment [19] concerns MOLT-4 leukemia. The note with it: 10 µM unless noted.
The test system of experiment [20] is SR leukemia. To be noted: 10 µM unless noted.

In the case of `CC1(O)COCCCCOc2c(CN)cccc2NC(=O)c2nc(cnc2N)-c2ccc(cc2)S(=O)(=O)C(C)(C)C1` (stereo not given), the growth is 1.64% (active) in experiment [1]; -60.3% (active) in [2]; -55.9% (active) in [3]; -74.9% (active) in experiment [4]; 14% in experiment [5]; -94.9% (active) in [6]. The growth in experiment [7] was -90.8% (active); in experiment [8] it was -86.3% (active); in experiment [9], -87.8% (active); in experiment [10], -32.6% (active); in experiment [11], -58% (active); in experiment [12], -81.1% (active). The growth in [13] was -97.5% (active); in experiment [14], -36.2% (active); in experiment [15], -99.2% (active); in experiment [16] it was 39.4%; in experiment [17], -34.4% (active); in [18], 5.36% (active). For the same molecule, the growth in experiment [19] is -15.6% (active); in [20], 8.92% (active).
As for `O=C1/C(=C/c2ccc(O)cc2)COc2ccc(O)cc21`, the growth in experiment [1] is 98.3%; in [2], 96.4%; in experiment [3], 99.9%; in experiment [4], 80%; in experiment [5], 94.3%; in experiment [6], 102%. The growth in [7] was 92.8%; in experiment [8] it was 70.1%; in experiment [9], 105%; in [10], 114%; in [11], 106%; in experiment [12], 96.7%. Besides, the growth in experiment [13] is 87.5%; in experiment [14], 115%; in experiment [15], 96.5%; in [16], 103%; in [17] it was 103%; in experiment [18], 76.7%. For the same molecule, the growth in experiment [19] was 93.7%; in experiment [20], 33%.
On to `Cc1ccccc1CNC(=O)C1CN(c2ccc(Cl)cc2)N(c2ccc(Cl)cc2)C1=O` (stereo not given), for which the growth in experiment [1] is 77%; in experiment [2] it was 88%; in experiment [3], 89.5%; in experiment [4], 89.7%; in experiment [5] it was 72.8%; in experiment [6], 86.2%. The growth in experiment [7] was 60.8%; in [8], 92.9%; in experiment [9], 91%; in experiment [10], 91.8%; in experiment [11] it was 91.8%; in experiment [12] it was 90.8%. The growth in experiment [13] was 64.1%; in [14], 91.3%; in experiment [15], 87.4%; in experiment [16] it was 71.6%; in experiment [17] it was 86.2%; in experiment [18], 84.3%. The figures for the growth in experiment [19] and in [20] were 81.1% and 59.8%, respectively.
`COc1ccc(C2Nc3ncnc(N)c3N=C3c4ccccc4C(=O)C32)cc1` (stereo not given): the growth in experiment [1] is 98.2%; in experiment [2] it was 71.5%; in experiment [3], 82.2%; in [4], 90.9%; in experiment [5] it was 78%; in experiment [6], 95.6%. Besides, the growth in experiment [7] is 117%; in experiment [8], 92.8%; in [9], 113%; in experiment [10], 88.5%; in [11] it was 94.5%; in experiment [12], 140%. The growth in experiment [13] is 67%; in experiment [14], 123%; in experiment [15] it was 92.4%; in experiment [16] it was 80.1%; in [17], 99.2%; in [18] it was 97.9%. The growth was 57.9% in experiment [19] and 9.71% (active) in [20].
With `COc1ccc2c(c1)C=C1CSCC3=Cc4cc(OC)ccc4OC13O2`, the growth is 6.74% (active) in experiment [1]; 23.9% in experiment [2]; 28.9% in experiment [3]; 18.7% in [4]; 19.3% in [5]; 14% in experiment [6]. For the same molecule, the growth in [7] is 14.2%; in [8], 24.1%; in [9] it was 60%; in experiment [10], 52.6%; in experiment [11], 40.3%; in experiment [12] it was 28.2%. Also, the growth in [13] is 44.5%; in [14] it was 60.7%; in experiment [15], 32.5%; in experiment [16], 37.1%; in [17] it was 4.68% (active); in [18], 16.1%. Also, the growth in experiment [19] was 14.3%; in [20] it was 27%.
In the case of `COc1ccc(Cn2cc(Cn3c(=O)c(-c4nc5ccccc5[nH]4)cc4ccccc43)nn2)c(OC)c1OC`, the growth in experiment [1] was 4.85% (active); in experiment [2] it was -74% (active); in experiment [3], 22.8%; in experiment [4], 12.7%; in experiment [5], 17%; in [6], 5.92% (active). Moreover, the growth was 23.2% in [7]; 18.9% in experiment [8]; 50.1% in experiment [9]; 28% in experiment [10]; 30.8% in experiment [11]; 18.7% in experiment [12]. The growth in experiment [13] is 18.2%; in experiment [14], 33.9%; in experiment [15] it was 35%; in [16], 21.7%; in experiment [17], -27.4% (active); in experiment [18] it was 22.6%. For the same molecule, the values for the growth in experiment [19] and in experiment [20] were 17.9% and 21.8%, respectively.
As for `CN(O)c1nc(N(C)O)nc(N2CCOCC2)n1`, the growth in experiment [1] was 23.7%; in experiment [2] it was 29.2%; in experiment [3], 32.8%; in [4] it was 31.5%; in [5] it was 58.9%; in [6], 34.2%. The growth in experiment [7] is 29.1%; in experiment [8] it was 25.4%; in [9] it was 61.1%; in experiment [10], 62.6%; in experiment [11] it was 5.22% (active); in [12] it was 53.7%. The growth in experiment [13] was 12.7%; in [14], 16.3%; in experiment [15], 17.5%; in experiment [16], -11.2% (active); in experiment [17], 89.6%; in experiment [18], 5.09% (active). The figures for the growth in [19] and in experiment [20] were 22.1% and 55.6%, respectively.
In the case of `O=C(CSc1nc2ccccc2c(=O)n1-c1ccccc1)Nc1ccc(C(=O)/C=C/c2ccc(Cl)cc2)cc1`, the growth was 100% in experiment [1]; 114% in experiment [2]; 96.1% in experiment [3]; 106% in experiment [4]; 103% in [5]; 103% in [6]. Moreover, the growth was 86% in experiment [7]; 101% in experiment [8]; 106% in [9]; 99.9% in experiment [10]; 103% in [11]; 101% in experiment [12]. Also, the growth in [13] was 82.5%; in experiment [14], 110%; in experiment [15], 102%; in [16] it was 97.8%; in [17], 95.2%; in [18] it was 99.7%. Moreover, the growth was 99.5% in experiment [19] and 85.3% in experiment [20].
